Results reported in PubChem BioAssay.
Activity calls are given as the source filed them. Unless noted, how the calls were made is not given here.

Tests used:
[1] = resazurin metabolic signal in HepG2 cells – cell-based, resazurin fluorescence, 24 h, PK04 Diversity Set, profiling panel (AID 1172); settings: HepG2 viability, higher = more signal; further: test concentration not given here
[2] = budding yeast growth changes without added modifier – OD600, strain BY4716, 24 h, basal condition, primary screen (AID 1173); settings: S. cerevisiae BY4716 growth, OD600, 24 h; higher = more signal, called active from +8 up or from −8 down
[3] = viability profiling in MM1S myeloma cells – cell-based, resazurin fluorescence, basal, 24 h, PK04 Diversity Set, profiling panel (AID 1174); settings: higher = more signal, called active from +8 up or from −8 down;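 further: MM1S multiple myeloma cell line; test concentration not given here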
[4] = biological target: Dihydroorotate dehydrogenase (quinone), mitochondrial (Plasmodium falciparum (isolate 3D7)) (UniProt Q08210); test: inhibition of P. falciparum DHODH – biochemical, C-terminal His tag, absorbance 600 nm, primary screen (AID 1175); settings: PfDHODH enzyme, DCIP absorbance 600 nm; higher = more signal, called active from +8 up or from −8 down;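 further: recombinant parasite enzyme with a five histidine tag at its C terminus; test concentration not given here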
[5] = inhibition of PAO1 biofilm formation – strain PAO1, LB-PBS medium, absorbance 600 nm, primary screen (AID 1176); further: test concentration not given here; settings: P. aeruginosa PAO1 growth/biofilm, A600, 12 h; higher = more signal
[6] = growth modulation of vineyard yeast isolate – strain RM11-1a, OD600, basal, 24 h, primary screen (AID 1177);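 further: cultures grown under basal conditions with no added stressor; test concentration not given here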; settings: S. cerevisiae RM11-1a growth, OD600, 24 h; higher = more signal, called active from +8 up or from −8 down
[7] = growth of efflux-deficient E. coli DRC39 – strain DRC39, OD650, 24 h, E. coli filamentation inducers, primary screen (AID 1178);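 further: growth measured as culture turbidity by optical density at 650 nm; test concentration not given here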; settings: E. coli DRC39 acrAB, higher = more signal, called active from +8 up or from −8 down
[8] = growth of efflux-deficient E. coli DRC39 – strain DRC39, OD650, 48 h, E. coli filamentation inducers, primary screen (AID 1179);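 further: screen aims at cell division blockers that make cells filament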; settings: E. coli DRC39 delta-acrAB growth, higher = more signal, called active from +8 up or from −8 down
[9] = viability profiling in RPMI8226 myeloma cells – cell-based, resazurin fluorescence, basal, 24 h, PK04 Diversity Set, profiling panel (AID 1180); settings: higher = more signal;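 further: RPMI8826 multiple myeloma cell line at 5000 cells per well; test concentration not given here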
[10] = biological target: E3 ubiquitin-protein ligase XIAP (Homo sapiens) (UniProt P98170); test: small molecules binding XIAP protein – biophysical, small-molecule microarray, fluorescence 635 nm, primary screen (AID 1181); settings: higher = more signal;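 further: score merges 667 nm emission and signal to noise over triplicate slides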
Sequence of E3 ubiquitin-protein ligase XIAP (Homo sapiens) (P98170 whole entry, looked up): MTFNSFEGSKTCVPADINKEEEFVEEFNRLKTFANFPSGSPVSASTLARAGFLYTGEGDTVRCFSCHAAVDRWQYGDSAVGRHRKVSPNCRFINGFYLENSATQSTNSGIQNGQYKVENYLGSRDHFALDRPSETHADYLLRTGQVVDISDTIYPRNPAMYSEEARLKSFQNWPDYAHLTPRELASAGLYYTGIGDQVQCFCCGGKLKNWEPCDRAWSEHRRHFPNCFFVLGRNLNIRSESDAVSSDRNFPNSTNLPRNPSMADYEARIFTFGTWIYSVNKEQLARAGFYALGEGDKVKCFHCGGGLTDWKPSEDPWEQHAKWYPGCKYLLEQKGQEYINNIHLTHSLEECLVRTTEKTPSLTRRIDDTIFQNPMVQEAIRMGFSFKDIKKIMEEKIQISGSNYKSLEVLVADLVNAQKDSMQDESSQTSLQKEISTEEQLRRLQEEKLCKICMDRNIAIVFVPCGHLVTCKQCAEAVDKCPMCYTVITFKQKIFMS

Sequence of Dihydroorotate dehydrogenase (quinone), mitochondrial (Plasmodium falciparum (isolate 3D7)) (Q08210 whole entry, looked up): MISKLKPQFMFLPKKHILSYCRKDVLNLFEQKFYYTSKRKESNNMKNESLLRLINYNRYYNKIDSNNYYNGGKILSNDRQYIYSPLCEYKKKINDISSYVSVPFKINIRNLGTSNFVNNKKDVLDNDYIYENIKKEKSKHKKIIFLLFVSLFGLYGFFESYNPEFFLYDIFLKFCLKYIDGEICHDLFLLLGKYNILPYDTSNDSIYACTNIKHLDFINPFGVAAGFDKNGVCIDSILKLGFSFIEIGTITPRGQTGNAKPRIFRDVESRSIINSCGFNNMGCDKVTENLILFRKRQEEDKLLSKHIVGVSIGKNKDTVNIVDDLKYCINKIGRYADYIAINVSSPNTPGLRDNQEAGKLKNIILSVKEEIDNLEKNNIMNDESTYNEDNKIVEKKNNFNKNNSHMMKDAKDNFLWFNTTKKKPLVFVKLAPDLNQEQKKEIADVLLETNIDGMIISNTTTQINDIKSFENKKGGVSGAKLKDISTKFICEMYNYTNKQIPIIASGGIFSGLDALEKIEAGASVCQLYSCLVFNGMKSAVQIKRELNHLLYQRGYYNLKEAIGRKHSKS

SMILES	z-score [1]	z-score [2]	z-score [3]	composite z-score [4]	z-score [5]	z-score [6]	z-score [7]	z-score [8]	z-score [9]	composite z-score [10]
COc1cc(Br)cc(C(O)C2C=CC3C(=O)N(C)C(=O)C3N2N2CCCCC2)c1OC (stereo not given)	-1.17	-1.43 (inactive)	-1.17 (inactive)	-0.282 (inactive)	0.406 (inactive)	1.25 (inactive)	-0.596 (inactive)	-0.683 (inactive)	-1.07	0.0123
COc1ccc([Si](C)(C)[C@@H]2[C@@H](CCO)O[C@]3(C(=O)N(Cc4ccc(N(C=O)c5ccccc5)cc4)c4ccccc43)[C@H]2C)cc1	-1.59	1.76 (inactive)	-2.44 (inactive)	-0.493 (inactive)	1.46 (inactive)	4.89 (inactive)	0.544 (inactive)	-0.339 (inactive)	-2.25	-0.184
C=CCN1C(=O)[C@@]2(CC=C)N=C(c3ccc(OCCCO)cc3)O[C@H]2c2ccccc21	-0.492	-2.87 (inactive)	-3.88 (inactive)	-1.17 (inactive)	2.21 (inactive)	0.113 (inactive)	1.19 (inactive)	2.46 (inactive)	-3.54	0.0842
CCOC(=O)C[C@H]1[C@H](OC(=O)c2cc3ccccc3oc2=O)[C@@H](NC(=O)c2ccccc2)c2cc(OCCCO)ccc2N1C(=O)c1ccc2ccccc2n1	-0.359	-0.594 (inactive)	-1.04 (inactive)	0.542 (inactive)	-0.246 (inactive)	-0.5 (inactive)	-0.741 (inactive)	-1.2 (inactive)	-1.16	-0.28
CN(C)C(=O)[C@@]1(CCS(=O)(=O)c2ccccc2)COC(c2ccc(OCCCO)cc2)=N1	-0.837	1.14 (inactive)	-2.38 (inactive)	0.989 (inactive)	1.03 (inactive)	1.08 (inactive)	0.73 (inactive)	0.56 (inactive)	-2.08	-0.0502
COC(=O)[C@@]1(Cc2ccc(F)cc2)[C@H]2c3cc(C(=O)N(C)C)n(Cc4ccccc4)c3C[C@H]2CN1C(=O)c1ccccc1	-1.49	1.98 (inactive)	-0.946 (inactive)	0.151 (inactive)	0.976 (inactive)	1.61 (inactive)	-0.342 (inactive)	0.232 (inactive)	-2.86	-0.2
O=C(NC1CC1)[C@@H]1c2ccccc2C(=O)N(Cc2ccccc2Cl)[C@H]1c1ccc(CO)cc1	0.382	-2.09 (inactive)	-0.0621 (inactive)	-1.36 (inactive)	0.994 (inactive)	-2.66 (inactive)	1.28 (inactive)	1.49 (inactive)	0.69	0.0297
O=C1c2ccccc2[C@](Cc2ccccc2I)(C(=O)NCCN2CCOCC2)[C@H](c2ccc(CO)cc2)N1C1CCCCC1	-0.16	-1.21 (inactive)	-0.526 (inactive)	-0.119 (inactive)	0.531 (inactive)	0.358 (inactive)	0.29 (inactive)	0.205 (inactive)	-0.954	0.0623
COC(=O)[C@@]1(Cc2ccc(OC)cc2)[C@H]2c3cc(C(=O)N(C)C)n(Cc4ccc(S(C)(=O)=O)cc4)c3C[C@H]2CN1C(=O)c1ccccc1	0.0042	0.0274 (inactive)	-0.19 (inactive)	-1.4 (inactive)	2.2 (inactive)	-2.36 (inactive)	0.366 (inactive)	-0.441 (inactive)	0.766	-0.0139
Cc1ccc(S[C@]2(C(=O)NCCCN(C)C)CC(=O)N(Cc3ccccc3C(F)(F)F)[C@@H]2c2ccc(CO)cc2)cc1	-0.758	-0.362 (inactive)	0.515 (inactive)	-0.0819 (inactive)	-0.0807 (inactive)	-0.329 (inactive)	0.252 (inactive)	0.164 (inactive)	0.119	-0.267
CC(C)C[C@@H]1NC(=O)[C@@H]2C[C@H](C(=O)O)[C@H](c3cccc(OCCO)c3)N2C1=O	-0.314	-0.0664 (inactive)	0.254 (inactive)	-1.16 (inactive)	-0.447 (inactive)	-0.747 (inactive)	0.398 (inactive)	-0.263 (inactive)	0.294	-0.059
NC(=O)[C@@H]1[C@H]2C(=O)O[C@H](c3ccccc3)[C@H](c3ccccc3)N2[C@H](c2ccc(O)cc2)[C@@]12C(=O)Nc1ccccc12	0.363	-1.39 (inactive)	0.307 (inactive)	-0.565 (inactive)	0.449 (inactive)	-0.665 (inactive)	0.385 (inactive)	-0.766 (inactive)	-0.224	0.0073
COCCOC(=O)N1C(=O)[C@@]2(c3cc(C#CCC(C(=O)OC)C(=O)OC)ccc31)[C@H](C(=O)N1CCN(c3ncccn3)CC1)[C@H]1C(=O)O[C@H](c3ccccc3)[C@H](c3ccccc3)N1[C@@H]2c1ccccc1OCCO	-0.354	1.51 (inactive)	-0.0626 (inactive)	-1.42 (inactive)	3.78 (inactive)	2.75 (inactive)	0.284 (inactive)	0.0336 (inactive)	-0.5	-0.0749
COc1ccc([Si](C)(C)[C@H]2[C@H](CCO)O[C@@]3(C(=O)N(Cc4ccc(N(C=O)c5ccccc5)cc4)c4ccccc43)[C@@H]2C)cc1	-1.57	1.83 (inactive)	-3.71 (inactive)	0.041 (inactive)	2.06 (inactive)	4.71 (inactive)	0.216 (inactive)	-0.495 (inactive)	-2.77	-0.163
COc1ccc(CCNC(=O)[C@@H]2c3ccccc3C(=O)N(Cc3ccccc3Cl)[C@H]2c2ccc(CO)cc2)cc1	0.891	-0.541 (inactive)	0.258 (inactive)	0.0856 (inactive)	0.416 (inactive)	0.394 (inactive)	-0.258 (inactive)	-0.457 (inactive)	0.883	-0.102
COc1ccc(C#Cc2ccc3c(c2)[C@]2(C(=O)N3)[C@H](c3ccccc3OCCO)N3[C@H](c4ccccc4)[C@H](c4ccccc4)OC(=O)[C@H]3[C@@H]2C(=O)Nc2nc3ccccc3s2)cc1	-0.927	1.35 (inactive)	-0.545 (inactive)	-30.7 (active)	2.77 (inactive)	2.93 (inactive)	0.0225 (inactive)	0.132 (inactive)	-1.76	0.0471
COC(=O)C(CC#Cc1ccc2c(c1)[C@]1(C(=O)N2)[C@H](C(=O)Nc2nc3ccccc3s2)[C@H]2C(=O)O[C@H](c3ccccc3)[C@H](c3ccccc3)N2[C@@H]1c1ccccc1OCCO)C(=O)OC	0.522	0.839 (inactive)	-0.334 (inactive)	-4.92 (inactive)	2.47 (inactive)	2.1 (inactive)	-0.0715 (inactive)	0.037 (inactive)	-1.1	0.472
C=C(COC)/C(=C/C[C@H](OC(C)=O)c1ccc(CO)o1)c1cc(C(=O)OC)ccc1OC	-0.613	-0.0209 (inactive)	-0.891 (inactive)	-6.52 (inactive)	-0.317 (inactive)	-0.253 (inactive)	-1.38 (inactive)	-0.816 (inactive)	-0.746	0.0101
Cc1ccc(S[C@]2(C(=O)O)CC(=O)N(C(C)C)[C@@H]2c2ccc(CO)cc2I)cc1	0.975	-4.89 (inactive)	-1.66 (inactive)	-1.12 (inactive)	0.953 (inactive)	-2.76 (inactive)	0.818 (inactive)	1.42 (inactive)	-1.58	-0.122
COc1ccc(/C=C/C=O)cc1	-0.316	-3.59 (inactive)	-0.998 (inactive)	-0.291 (inactive)	0.0061 (inactive)	0.313 (inactive)	0.154 (inactive)	0.0154 (inactive)	-0.495	0.128
